The supplement of paper PMC13380429

Legend:
[1] = test system: Vero E6 infected with SARS-CoV-2; assay: morphology score (similarity to uninfected cells); higher = more like uninfected cells; conditions: 24 h
[2] = test system: Vero E6 infected with SARS-CoV-2; assay: SARS-CoV-2 infection rate relative to infected DMSO; higher = more infection, active = 60 or less; conditions: 24 h

| SMILES | morphology score [1] | SARS-CoV-2 infection rate [2] |
| --- | --- | --- |
| CCN1CCC(n2cc(CNc3cc(Cl)c4ncc(C#N)c(Nc5ccc(F)c(Cl)c5)c4c3)nn2)CC1 [cot-inhibitor-2] (10 µM) | 0.683 | 40.5% (active) |
| C[N+](C)(C)NCCC(=O)O [meldonium] (10 µM) | 0.253 | 88.5% (inactive) |
| CN1CCC(NC(=O)c2cc(-c3c(O)cc(O)cc3Oc3ccc([N+](=O)[O-])cc3)on2)CC1 (0.833333 µM) | 0.247 | 95.5% (inactive) |
| CN1C(CCl)Nc2cc(Cl)c(S(N)(=O)=O)cc2S1(=O)=O (stereo unspecified) [methyclothiazide] (10 µM) | 0.0153 | 104% (inactive) |
| CCN1CCN(Cc2ccc(Nc3ncc(F)c(-c4cc(F)c5nc(C)n(C(C)C)c5c4)n3)nc2)CC1 [abemaciclib] (10 µM) | 0.0416 | 107% (inactive) |
| C[C@@H](Nc1cc(F)cc(F)c1)c1cc(C(=O)N(C)C)cc2c(=O)cc(N3CCOCC3)oc12 (10 µM) | -0.225 | 122% (inactive) |
| CC(CCc1ccccc1)NC(C)C(O)c1ccc(O)cc1 (stereo unspecified) [buphenine] (10 µM) | -0.137 | 114% (inactive) |
| CCCCCCCCCCCC(=O)O [lauric-acid] (10 µM) | 0.185 | 96.5% (inactive) |
| CCNC(=O)C#Cc1ccc2c(C(=Nc3ccc(CN(C)C)cc3)c3ccccc3)c(O)[nH]c2c1 (0.833333 µM) | -0.154 | 99% (inactive) |
| CC(=O)OCC1=C(C(=O)O)N2C(=O)[C@@H](N)[C@H]2SC1 [7-aminocephalosporanic-acid] (10 µM) | -0.0363 | 104% (inactive) |
| Cc1onc(-c2c(Cl)cccc2Cl)c1C(=O)N[C@@H]1C(=O)N2[C@@H]1SC(C)(C)[C@@H]2C(=O)O [dicloxacillin] (10 µM) | 0.0315 | 115% (inactive) |
| COc1cc(N)c(Cl)cc1C(=O)NC1CN2CCC1CC2 (stereo unspecified) [zacopride] (10 µM) | 0.169 | 89% (inactive) |
| CCC(=N\O)/C(C)=C/c1ccc(F)cc1 (10 µM) | 0.0411 | 110% (inactive) |
| CCOC(=O)[C@@H](N)Cc1ccc(-c2cc(O[C@H](c3ccc(Cl)cc3-n3ccc(C)n3)C(F)(F)F)nc(N)n2)cc1 [telotristat-ethyl] (10 µM) | 0.343 | 95.5% (inactive) |
| CN[C@H]1C(=O)N[C@@H]2Cc3ccc(cc3)Oc3cc4cc(c3O[C@@H]3O[C@H](C(=O)O)[C@@H](O)[C@H](O)[C@H]3NC(=O)CCCCCCCCC(C)C)Oc3ccc(cc3Cl)[C@@H](O)[C@@H]3NC(=O)[C@H](NC(=O)[C@@H]4NC(=O)[C@@H](NC2=O)c2cc(cc(O)c2Cl)Oc2cc1ccc2O)c1ccc(O)c(c1)-c1c(O[C@H]2O[C@H](CO)[C@@H](O)[C@H](O)[C@@H]2O)cc(O)cc1[C@@H](C(=O)NCCCN(C)C)NC3=O [dalbavancin] (10 µM) | -0.218 | 113% (inactive) |
| Cc1c[nH]c(=O)n(CCCN2CCN(c3ccccc3OCC(F)(F)F)CC2)c1=O (10 µM) | 0.0456 | 111% (inactive) |
| CCS(=O)(=O)N1CC(CC#N)(n2cc(-c3ncnc4[nH]ccc34)cn2)C1 [baricitinib] (10 µM) | 0.418 | 112% (inactive) |
| CC[C@]1(O)C[C@H]2CN(CCc3c([nH]c4ccccc34)[C@@](C(=O)OC)(c3cc4c(cc3OC)N(C=O)[C@H]3[C@@](O)(C(=O)OC)[C@H](OC(C)=O)[C@]5(CC)C=CCN6CC[C@]43[C@@H]65)C2)C1 [Vincristine (sulfate)] (10 µM) | -0.036 | 101% (inactive) |
| CCCc1nc(C(C)(C)O)c(C(=O)O)n1Cc1ccc(-c2ccccc2-c2nnn[nH]2)cc1 [olmesartan] (10 µM) | 0.0191 | 102% (inactive) |
| Clc1ccc(C(Cn2ccnc2)OCc2ccc(Sc3ccccc3)cc2)c(Cl)c1 (stereo unspecified) [fenticonazole] (10 µM) | -0.0119 | 114% (inactive) |
| Nc1nc(Nc2ccc(S(N)(=O)=O)cc2)nn1C(=O)c1c(F)cccc1F (0.833333 µM) | -0.114 | 120% (inactive) |
| CC(C)(C)Sc1c(CC(C)(C)C(=O)O)n(Cc2ccc(Cl)cc2)c2ccc(OCc3ccc4ccccc4n3)cc12 [quiflapon] (10 µM) | -0.04 | 106% (inactive) |
| NCCCC[C@H](N[C@@H](CCc1ccccc1)C(=O)O)C(=O)N1CCC[C@H]1C(=O)O [lisinopril] (10 µM) | 0.0957 | 100% (inactive) |
